In the library only some 3.1% were active in any assay of this set; here they are far more common.
HIF-2a inh – HIF-2a inhibition. 786-0 RCC cells HIF-2a reporter, luciferase luminescence, overnight. inhibition, % at 18.8 µM. hit rate 0.72% among 360,000. AID 624352;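 active means inhibition of the luminescence signal of 40% or more relative to plate controls, in a single-dose primary screen at 18.75 µM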
TRAIL sens C8 – sensitizes caspase-8 expressing cells to TRAIL | hit rate 1% among 360,000 | AID 624354 | NB7+C8 cells + TRAIL, ATPlite viability luminescence | inhibition (viability loss, TRAIL sensitization), % at 10 µM;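 active means compounds causing at least 50% loss of cell viability in the single-dose screen, relative to plate controls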
Peg3 prom inh-1 – reduces Peg3 promoter-driven luciferase expression in HeLa. HeLa PEG-Prom luciferase reporter, luminescence, overnight. inhibition, % at 20 µM. hit rate 1.7% among 360,000. AID 588405;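 active means inhibition of at least 50% at 20 µM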
PPC-1+TRAIL kill – compounds killing PPC-1 cancer cells with TRAIL present (potentiator screen, no TRAIL-free arm); hit rate 0.41% among 220,000; PPC-1 cells + TRAIL, ATPLite viability luminescence; cell killing (% activity), % at 4 µM or 5 µM;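 active means cell killing above 50% in the first pass at 4 µM, then a duplicate retest at 5 µM averaging 50% or more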;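 further: plate controls were cells with TRAIL plus DMSO for no effect and medium-only wells lacking cells for full effect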
CF NFkB block – inhibitors of cystic fibrosis induced NF-kB. KKLEB NF-kB-GFP reporter, PAF-induced, GFP fluorescence overnight. hit rate 0.86% among 360,000. inhibition, % at 5 µM. AID 588850;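 active means at least 50% inhibition at 5 µM, scaled per plate between neutral and stimulator controls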;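 further: PAF is a Pseudomonas aeruginosa culture filtrate used as stimulus; plate controls were PAF-stimulated DMSO wells for no effect and unstimulated DMSO wells for full effect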
KKLEB cytotox – reduces viability of KKLEB cystic fibrosis airway cells; activity change (cytotoxicity), % at 5 µM; AID 602141; KKLEB CF airway cells viability, ATPlite luminescence, overnight; hits give low values; cells stimulated with P. aeruginosa culture filtrate; hit rate 0.36% among 360,000;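 active means corrected activity change at or below -50% at 5 µM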
Peg3 prom inh-2 – confirmation of Peg3 promoter inhibitors. hit rate 84% among 1,300. HeLa PEG-Prom luciferase reporter, luminescence, overnight. inhibition, % at 20 µM. shares compounds with Peg3 prom inh-1;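 active means at 20 µM dose, 40% or more inhibition averaged across four replicates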
* marks the source's active call; other numbers are inactive results; . = no result shown.

SMILES	HIF-2a inh	TRAIL sens C8	Peg3 prom inh-1	PPC-1+TRAIL kill	CF NFkB block	KKLEB cytotox	Peg3 prom inh-2
O=C(N/N=C/c1ccccc1Cl)c1n[nH]c2c1CCCC2	-17	41	78*	42	15	-21	16
COc1ccccc1CNC(=O)c1c(N)n(CCCN2CCOCC2)c2nc3ccccc3nc12	-51	18	60*	19	-6	-2	85*
Cc1ccc(/C=C2\SC(=S)N(CCCC(=O)NNC(=O)c3ccccc3O)C2=O)cc1	91*	11	80*	-10	2	-6	82*
O=C1/C(=C/c2ccc([N+](=O)[O-])cc2)CCc2ccccc21	.	.	.	33	.	.	.
CCn1c(SCC(=O)NC2CC2)nnc1-c1ccc(C)cc1	0	-1	-2	.	23	3	.
COc1ccc2[nH]c3c(NCCCOC(C)C)ncnc3c2c1	-174	14	-98	.	2	8	.
CC(C)CC(NS(=O)(=O)OCC(Cl)(Cl)Cl)c1ccccc1 (configuration not stated)	29	6	57*	.	14	14	45*
COc1ccc(S(=O)(=O)N2CCCC2CNC(=O)C(=O)NCc2ccccn2)cc1 (configuration not stated)	4	-15	-1	.	2	-18	.
Cc1cc(=O)oc2cc(NC(=S)NNC(=O)c3c(Cl)cnn3C)ccc12	-23	0	-10	.	-9	2	.
CC(=O)Nc1cccc(-c2cc(NC=O)c3ncc(-c4ccc(C(C)=O)cc4)n3c2)c1	-5	13	54*	.	28	-34	56*
COc1ccc(-c2cc(C(=O)N(C)CC(=O)Nc3ccccc3Br)c3ccccc3n2)cc1OC	-1	-2	54*	.	21	-26	27
COc1ccccc1C(=O)COC(=O)C1(C)CC1(Cl)Cl (configuration not stated)	-129	-14	-149	.	-3	12	.
N=c1n(CC(=O)c2ccc([N+](=O)[O-])cc2)c2ccccc2n1Cc1ccc(Cl)cc1	10	11	109*	0	7	-36	97*
CCn1c(SCC(=O)Nc2nc3ccc(OC)cc3s2)nc2c1c(=O)n(C)c(=O)n2C	-12	29	62*	1	-15	0	35
CCCC(=O)Nc1nc(C)c(-c2csc(Nc3ccc(Cl)cc3)n2)s1	3	31	1	19	34	-4	.
COc1cc(/C=C/c2ccc3cccc(O)c3n2)c(Br)cc1O	-141	0	98*	.	-6	-10	92*
CCc1ccc(NS(=O)(=O)c2c(C(=O)N3CCOCC3)c(C)n(C)c2C)cc1	14	-6	-10	.	-5	8	.
COc1ccc(OC)c(Nc2ncnc3ccccc23)c1	-9	5	-7	7	11	-2	.
COc1ccc(C(=O)Nc2nnc(-c3ccco3)s2)cc1	-43	59*	63*	46	23	-27	-39
CC1(Cc2cc(Cl)ccc2C(F)(F)F)C(=O)Nc2ccc(OC(F)(F)F)cc21 (configuration not stated)	10	22	52*	.	-13	-1	13
O=C(N/N=C/c1c(O)ccc2ccccc12)c1ccc(CO)nc1	22	22	55*	.	-10	-4	70*
O=C(Nc1cccc(S(=O)(=O)N2CCOCC2)c1)c1ccc2c(=O)n3c(nc2c1)CCCCC3	11	31	51*	27	-13	-6	51*
N#CCCN(C(=S)Nc1ccc(S(=O)(=O)N2CCOCC2)cc1)c1ccccc1F	10	10	-10	.	6	1	.
O=C(NCc1cccnc1)C(=O)Nc1cc2c3c(c1)CC(=O)N3CCC2	-13	-12	3	.	8	8	.
Cc1cc2cc(C)c3nnc(SCC(=O)Nc4ccc(S(=O)(=O)N5CCCCC5)cc4)n3c2cc1C	23	9	69*	3	6	-18	5
SMILES	HIF-2a inh	TRAIL sens C8	Peg3 prom inh-1	PPC-1+TRAIL kill	CF NFkB block	KKLEB cytotox	Peg3 prom inh-2
CCNC(=O)c1c(NC(=O)c2cc(-c3cc(C)ccc3O)n[nH]2)sc2c1CCCC2	-10	5	60*	23	19	-33	17
CCCn1c(SCC(=O)NC2CCCC2)nnc1-c1cccnc1	11	12	4	.	4	9	.
COc1ccc(CN2CCC(=O)N([C@H](CO)c3ccccc3)CC2)cc1	11	3	6	.	24	-17	.
COc1cc(C(=O)Nc2nc(OC)c(-c3ccccc3)c(OC)n2)cc(OC)c1OC	-12	1	50*	-28	6	-14	43*
COC(=O)c1cccc(CC2(C)C(=O)Nc3ccc(OC(F)(F)F)cc32)c1 (configuration not stated)	21	-17	10	.	-17	-6	.
CCCCCCC=C1CCC(CN2CCCC2)C1=O (configuration not stated)	-7	9	102*	.	-12	-4	77*
CN(CC(=O)Nc1cc(Cl)ccc1-n1cncn1)Cc1ccccc1N1CCOCC1	17	10	-2	.	-29	-1	.
O=C(N/N=C/c1sc(N2CCOCC2)nc1-c1ccccc1)c1cccc(S(=O)(=O)N2CCOCC2)c1	0	29	68*	3	-8	-9	68*
COC(=O)c1ccc(C)c(NC(=O)CCCN2C(=O)NC(C)(C)C2=O)c1	-3	-12	13	.	1	-6	.
CCOC(=O)c1[nH]c(=S)n(-c2ccccc2)c1C(=O)OCC	10	14	8	.	0	5	.
Cc1c(OCC(=O)NC2CC(C)(C)NC(C)(C)C2)ccc2c1oc(=O)c1ccccc12	-11	33	100*	.	-3	-1	85*
O=c1nc(/C=C/c2cccn2-c2ccc([N+](=O)[O-])cc2)cc(C(F)(F)F)[nH]1	18	-2	14	9	-2	15	.
O=C(CNCCC1=CCCCC1)Nc1ccc(N2CCCCCC2)cc1	33	5	86*	11	15	-11	99*
O=C(C[n+]1ccc(-c2cc(C(=O)Nc3cccc(C(F)(F)F)c3)c3ccccc3n2)cc1)c1cccc([N+](=O)[O-])c1	17	27	89*	4	11	-4	62*
O=C(/C=C/c1ccccc1Cl)Nc1cccc(S(=O)(=O)NC2=NCCCCC2)c1	-186	41	-125	36	-23	1	.
S=C(Nc1ccccc1)Nc1ccc2cn[nH]c2c1	-273	-10	-288	2	35	-16	.
O=C1C(Cl)=C(Nc2ccccc2)C(=O)c2ccccc21	97*	88*	102*	16	93*	-83*	98*
CN[C@H]1C[C@H]2c3[nH]c4ccc(-c5ccc(OC)cc5)cc4c3CCN2C(=O)[C@H]1[C@H](C)O	-3	2	101*	.	35	-12	98*
O=C1[C@H](Cc2ccccc2)NCCCC[C@@H](c2ccc(Cl)cc2)N1Cc1ccc(Cl)cc1	9	-9	76*	.	15	7	22

Screening results from PubChem.
